# Screening data from PubChem.
# Sm TGR inh: S. mansoni TGR enzyme inhibition; purified TGR, DTNB reduction, TNB absorbance 405 nm; 360,000 compounds, 3% hits; Potency, µM (top dose mostly 114 µM), hits mostly inhibitors; AID 485364; note: nearly all actives have a fitted effect of over 60% in size
#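 TGR 20 nM + NADPH 100 uM (dispensed conc.), cpd preinc 15 min RT; start with NADPH (500 uM addition) then DTNB (15 mM addition). Kinetic TNB absorbance, 405 nm filter. Four-parameter Hill fit across titration.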
# RE007 growth inh: less growth of the S. pombe RE007 Vpr strain. S. pombe RE007 Vpr strain, BacTiter-Glo ATP luminescence, 24 h. Potency, µM (doses to about 92.2 µM), usual class: inhibitors. 360,000 compounds, 0.21% hits; active = well fitted falling curve with a large enough effect; inconclusive = small, poorly fitted or top-dose-only effect; inactive = no such curve, though single readings can be large or run the other way; note: nearly all actives have a fitted effect of over 50% in size
#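 Fission yeast RE007 carrying one integrated HIV-1 vpr copy, seeded at OD 0.01 in PMG+AL medium with 23 nL pinned compound. Grown 24 h at 30 degrees; viability read by BacTiter-Glo luminescence after 5 min.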
# LmPK inh: LmPK (Leishmania mexicana) enzyme inhibition; purified LmPK, Kinase-Glo ATP luminescence, 1 h; AID 1721; Potency, µM (top dose mostly 57.5 µM), usual class: inhibitors; 290,000 compounds, 0.37% hits; Q27686
# Target sequence (Q27686 whole entry, looked up): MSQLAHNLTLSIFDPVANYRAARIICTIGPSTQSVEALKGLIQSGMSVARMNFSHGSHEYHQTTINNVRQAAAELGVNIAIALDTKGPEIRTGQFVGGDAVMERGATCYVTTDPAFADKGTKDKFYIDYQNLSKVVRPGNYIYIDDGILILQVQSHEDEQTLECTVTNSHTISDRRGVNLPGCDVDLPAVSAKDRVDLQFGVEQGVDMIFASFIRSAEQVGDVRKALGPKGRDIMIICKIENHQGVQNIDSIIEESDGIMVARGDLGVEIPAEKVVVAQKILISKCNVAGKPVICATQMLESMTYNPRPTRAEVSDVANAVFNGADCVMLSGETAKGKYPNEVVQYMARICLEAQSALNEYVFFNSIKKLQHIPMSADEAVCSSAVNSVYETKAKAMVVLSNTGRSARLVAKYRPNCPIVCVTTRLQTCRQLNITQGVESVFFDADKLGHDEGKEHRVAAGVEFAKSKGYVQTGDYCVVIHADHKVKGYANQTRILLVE
#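 0.1 nM LmPK, 0.5 mM PEP, 0.1 mM ADP; 50 mM imidazole pH 7.2, 7 mM MgCl2, 50 mM KCl; 1 h RT. Kinase-Glo luminescence readout, normalized to no-enzyme (full inhibition) and uninhibited wells.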
# Tb PYK inh: T. brucei pyruvate kinase inhibition | Q57TT1 | TbPYK enzyme, Kinase-Glo Plus ATP luminescence, 45 min | Potency, µM (highest dose often 76.8 µM), usual class: inhibitors | 410,000 compounds, 0.12% hits | AID 624173; note: nearly all actives have a fitted effect of over 50% in size
#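 Activity of T. brucei pyruvate kinase was followed by Kinase-Glo Plus luminescence after the enzyme reacted 45 min at room temperature with 130 uM ADP (final) and substrate. Test compounds were added before ADP at multiple concentrations.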
# Numbers stand for hits; . = inactive; ? = inconclusive; / = no result shown; [ ] = remark or other dose. Most compounds without a hit are left out; they make up all but 3% or so of the library. Unless noted, calls come from the whole dose curve; as a rule, active = well fitted curve in the direction sought with a large enough effect; inconclusive = small, poorly fitted or top-dose-only effect, or another doubt; inactive = no such curve, though single readings can be large; an effect the other way counts as inactive or inconclusive.
SMILES,Sm TGR inh,RE007 growth inh,LmPK inh,Tb PYK inh
COC(=O)C1=C(C(=O)OC)[C@@H]2N(Cc3ccccc3)c3ccccc3[C@@]23C[C@@H](C(=O)OC)N(C(=O)c2ccco2)C3=N1,/,/,.[11.5 µM],/
COc1cc(C2C3=C(CC(C)(C)CC3=O)Nc3c2c(=O)[nH]c(=O)n3Cc2ccccc2)ccc1O (configuration not stated),50µM,.,.,.
COc1ccc(N2C(=O)CC(N(CCc3ccccc3)C(=O)c3ccccc3)C2=O)cc1 (configuration not stated),.,.,.,.
C/C=C\C=C/C(=O)Nc1cccc(C2=NOC3(C2)C[C@H](C(N)=O)N(C(=O)CC)C3)c1 (some centres not stated),1.8µM,.,.,.
Cc1cccn2c(N)c(-c3ccccc3)nc12,.,.,?,.
CS(=O)(=O)c1ccc(C(=O)NCCN2C(=O)S/C(=C\c3cccnc3)C2=O)cc1[N+](=O)[O-],8.9µM,.,.,.
CCOc1ccc(OCC)c(NS(=O)(=O)c2cc(-c3onc(C)c3C)ccc2OC)c1,.,/,/,.
CN(C)CC/C=C1\c2ccccc2COc2ccccc21,14µM,.[18.4 µM],.,.
COc1cc(/C=C2\SC(=O)N(c3ccccc3Cl)C2=O)cc([N+](=O)[O-])c1O,.,35.5µM,.,.
CCOC(=S)SSC(=S)OCC,/,/,/,.
COc1ccc(C(=O)Nc2ccc3c(c2)nc(CN2CCCC2)n3C)cc1,.,.,.,.
CCC(=O)c1cn(CC(=O)Nc2ccccc2)c2ccccc12,.,.,.,.
O=C(NC1CCCC1)C(c1ccc(Cl)cc1)N(Cc1ccc(F)cc1)C(=O)CCl (configuration not stated),7.1µM,?,.,.
Cc1ccc2cc3cc(C(=O)N(C)c4ccccc4C)oc3nc2c1,.,/,/,.
COc1ccc(N=C2NC(=O)/C(=C\c3ccco3)S2)cc1,28µM,.,.,.
O=C1NC(=O)N(Cc2ccc(F)cc2)C(=O)/C1=C\C=C\c1ccco1,7.9µM,.,.,.
COc1ccc(OC)c(NC(=O)c2c(NCc3ccc(N(C)C)cc3)sc3c2CCCC3)c1,22.4µM,/,/,.
O=C(C[n+]1cn(C(F)F)c2ccccc21)c1ccc(OC(F)F)cc1,7.1µM,.,.,.
Cc1cc(C)cc(Cn2ncc(Cl)c(Cl)c2=O)c1,2.8µM,.,.,.
Cn1cccc1Cc1nnc(SCC(=O)NCC2CCCO2)n1CCc1ccccc1 (configuration not stated),.,.,.,.
Cc1ccc(-c2cc(-c3ccc(F)cc3)c(C#N)c(N)n2)o1,20µM,?,.,?
CC#CCN1c2ccccc2[C@]23C[C@@H](C(=O)OC)N(S(=O)(=O)CCCC)C2=NC(C(=O)OC)=C(C(=O)OC)[C@H]13,/,/,.[11.5 µM],/
CC(C)(C)C1CCc2c(sc3nc(SCC(=O)O)nc(N)c23)C1 (configuration not stated),.,.,25µM,?
O=C1NC(Cc2c[nH]c3ccccc23)C(=O)N1Cc1ccccc1 (configuration not stated),.,.,.,.
Cc1cc(C)c2cc(CN(CC3CCCO3)C(=S)NCc3ccco3)c(=O)[nH]c2c1 (configuration not stated),.,.,.,.
SMILES,Sm TGR inh,RE007 growth inh,LmPK inh,Tb PYK inh
O=C(O)C=C(Br)Br,50µM,.,.,.
O=Cc1s/c(=N\S(=O)(=O)c2ccccc2)n(CCCCl)c1Cl,0.63µM,.,.,.
COC(=O)c1nn(-c2ccc(-c3ccccc3)cc2)cc1O,.,.,15.8µM,.
O=C(CCl)N(c1ccccc1)C1CCS(=O)(=O)C1 (configuration not stated),22µM,/,.,.
CC(Sc1nnc(Cc2cccs2)n1C1CCCCC1)C(=O)N1CCc2ccccc21 (configuration not stated),.,.,.,.
O=C(Oc1oc(-c2ccco2)nc1C=Nc1ccccc1)c1ccco1,1.6µM,?,.,?
Cc1cccc(N2C(=O)/C(=C/c3ccc(N4CCN(C)CC4)o3)C(=O)NC2=S)c1C,.,.,.,.
CN(CCc1ccccc1)C(=O)c1[nH]c(C(F)(F)F)nc1-c1ccccc1,/,.,/,.
O=C(Sc1ccccc1)c1cccc(Cn2cc(C(F)(F)F)ccc2=O)c1,22µM,.,.,.
C[n+]1ccc(/C=N/Nc2nc(Cl)c(C#N)c(Cl)c2Cl)cc1,11µM,?,.,.
CCOc1ccc(C(c2c(O)cc(C)n(Cc3ccco3)c2=O)N2CCN(C)CC2)cc1 (configuration not stated),7.94µM,/,/,.
Cc1cc(C(=O)CSc2nnc(-c3ccco3)o2)c(C)n1-c1ccc2c(c1)OCCO2,.[11.4 µM],.,.,.
O=c1c2c3c(sc2[nH]c(=S)n1Cc1ccco1)CCC3,14µM,.,.,?
COc1ccccc1N1CCN(C(=O)c2cnn(C(C)(C)C)c2C2CCN(C(=O)OC(C)(C)C)CC2)CC1,.,/,/,.
CC(=O)n1cc(C=C2C(=O)NC(=O)NC2=O)c2ccccc21,?,.,.,28.2µM
Cc1ccc(-n2nc(C(=O)N(C)c3ccc(C)c(C)c3)c3c4ccccc4n(C)c3c2=O)cc1,.,/,/,.
O=[N+]([O-])c1ccc(CS(=O)c2ccccc2)cc1 (configuration not stated),/,.,/,.
COc1cc(C2c3c(oc4cc(C)c(C)cc4c3=O)C(=O)N2CCCN2CCOCC2)ccc1O (configuration not stated),35µM,/,/,.
CC(=O)N1CCC2(CC1)CN(Cc1ccccc1)C2,/,/,/,.
CC(C)CC1c2[nH]c3ccccc3c2CCN1C(=O)CCC(=O)N(C)C (configuration not stated),.,.,.,.
COc1ccc(CN2CCN(CCCc3ccccc3)C(CCO)C2)c(O)c1 (configuration not stated),?,.,.,.
NCCSC1CC(=O)N(c2ccc(Cl)c(Cl)c2)C1=O (configuration not stated),63µM,.,.,.
O=C1CC(C(=O)Nc2cc(Cl)ccc2Cl)n2ncnc2N1 (configuration not stated),22µM,.,.,.
Cc1cc(S(=O)(=O)NCC(c2ccco2)S(=O)(=O)c2ccccc2)ccc1F (configuration not stated),?,/,/,.
Cc1ccc(CNC(=O)CCS(=O)(=O)c2cccc3nonc23)cc1,25.1µM,.,.,.
SMILES,Sm TGR inh,RE007 growth inh,LmPK inh,Tb PYK inh
CC1=CN2C(=N)/C(=C/c3ccco3)C(=O)N=C2S1,.,.,.,.
O=C(C[n+]1ccccc1)Nc1c(Cl)cc(Cl)cc1Cl,8.9µM,.,.,.
CCn1cnc2c(NCCc3cccnc3)nc(C#N)nc21,50.1µM,/,/,.
Nc1nc(N2CCN(C(=O)c3ccco3)CC2)nc2ccc(Br)cc12,44.7µM,.,.,.
CN(Cc1ccccc1)C(=C(Cl)Cl)/C(=C1/NCCN1C)[N+](=O)[O-],.,.,?,.
Cc1c(N=NC2=C(O)CCCC2=O)c(=O)n(-c2ccccc2)n1C,18µM,.,.,.
CCN(CC)c1cc(NCCO)c([N+](=O)[O-])c2nonc12,.,.,.,.
CN(C)CCCn1c(=O)n(CCc2ccccc2)c(=O)c2c3c(sc21)CCCCC3,.,.,.,.
Oc1cccc(N2Cc3ccccc3C2)c1,10µM,.,.,.
